Data on one compound can be found in PMC9574860, “Chemical Toolkit for PARK7: Potent, Selective, and High-Throughput” (Journal of Medicinal Chemistry, 2022).

Structures are written as SMILES. Among all 7,900 compounds or so, about 400 (5.1%) showed an effect of 50% or more. The sample as a whole holds a higher share of strong results than the screen did.

The target of the experiment is Parkinson's disease protein 7 (PARK7/DJ1) (human, UniProt Q99497). Kind of experiment: primary screen, percent inhibition; read as competition with a fluorescent probe by fluorescence polarization; higher = more effect of the substance. The conditions noted are these: 100 µM. On the procedure: The screen was conducted using the conditions as described above in 1536-well plates (Corning 3724) with a reaction volume of 8 μL per well. The compound library containing 7887 covalent fragments was purchased at Enamine Ltd. and received as 100 mM DMSO stocks in 384 well LDV Echo plates (Labcyte LP-0200). Stock solutions of 0.26 μM PARK7 and 80 nM JYQ-107 were prepared. Using a Labcyte Echo550 acoustic dispenser, 8 nL of the DMSO stock solution of the library compounds was transferred from the source plates into the empty 1536-well screening plates to obtain a 100 μM final compound concentration. Next, PARK7 (6 μL, final concentration 0.2 μM) was dispensed using a Biotek MultiflowFX liquid dispenser and incubated for 2 h, followed by dispensing the probe JYQ-107 (2 μL, final concentration 20 nM). After 2 h incubation, the FP signal was recorded on a BMG Labtech PHERAstar plate reader (λex/em 480/520 nm). The relative loss of FP signal compared with reference controls was used to calculate the remaining enzyme activity.
Parkinson's disease protein 7 (PARK7/DJ1), sequence (Q99497 whole entry, looked up, the tested form may be a part): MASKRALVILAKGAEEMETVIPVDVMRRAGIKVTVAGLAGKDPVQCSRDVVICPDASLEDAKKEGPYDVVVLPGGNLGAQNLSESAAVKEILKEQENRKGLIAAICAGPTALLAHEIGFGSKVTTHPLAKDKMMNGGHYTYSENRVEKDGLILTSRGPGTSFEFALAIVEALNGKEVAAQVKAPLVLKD
In turn, `CC1CC1C(=O)N[C@H]1CC[C@@H](CS(=O)(=O)F)C1` (stereo in doubt) came in with an Inhibition % of 90.9%.
